RECQ1 inh-1 = blocks DNA unwinding by human RECQ1 | 240,000 tested, 0.54% active | Potency, µM (top dose mostly 57.3 µM), for inactives: at the highest dose activity, negative = inhibition, usual class: inhibitors | P46063 | AID 2549 | RECQ1 DNA unwinding, red fluorescence kinetic read;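 further: plate controls were vehicle for no effect and no enzyme for full effect; nearly all actives have a fitted effect of over 30% in size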
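50 nM RECQ1T1 preincubated 15 min with compound in Tris pH 8.0 buffer with MgCl2, DTT, Tween-20 and 2.5 ug/ml poly(dI-dC); started with 200 nM TAMRA/BHQ-2 forked duplex and 2 mM ATP. Unwinding read as fluorescence (525/598 nm), two reads 2 h apart.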
APEX1 inh = blocks human APE1 abasic DNA cleavage. P27695. recombinant APE1, TAMRA/BHQ-2 abasic DNA cleavage fluorescence. Potency, µM (top dose mostly 65.8 µM), for inactives: top-dose activity change, negative = inhibition, hits mostly inhibitors. 350,000 tested, 0.35% active. AID 2517;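 further: plate controls were vehicle for no effect and reference inhibitor for full effect; nearly all actives have a fitted effect of over 55% in size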
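Activity was derived from the fluorescence gain between first and third kinetic reads (60 s intervals, ex 525/em 598 nm) after 50 nM THF-abasic TAMRA/BHQ-2 duplex was added to 0.75 nM APE1 preincubated 15 min with compound.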
GLS inhibitor = inhibitors of human glutaminase (GLS). GLS enzymatic activity, qHTS titration. Potency, µM (doses to about 45.5 µM), inactives show top-dose activity change, negative = inhibition, most hits filed as inhibitors. 410,000 tested, 0.21% active
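Assay buffer: 45 mM KH2PO4 pH 8.2, 0.02% Tween-20. hKGA acts on L-glutamine (1 mM solution added); product glutamate is reported by an oxidase/peroxidase Amplex Red coupling, with fluorescence taken at baseline and 30 min.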
BLM helicase inh = inhibitors of human Bloom syndrome helicase BLM | P54132 | recombinant BLM DNA unwinding, fluorescence dequenching | Potency, µM (series often up to 56.1 µM), for the others: at the highest dose activity change, negative = inhibition, usual class: inhibitors | 350,000 tested, 0.2% active;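 further: plate controls were vehicle for no effect and no enzyme for full effect; nearly all actives have a fitted effect of over 35% in size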
FEN1 inhibitor = blocks human flap endonuclease 1. Recombinant FEN1 flap cleavage, fluorescence, 15 min. P39748. AID 588795. Potency, µM (titrated, usually from 114 µM), for inactives: at the highest dose activity change, negative = inhibition, most hits filed as inhibitors. 390,000 tested, 0.35% active; further: nearly all actives have a fitted effect of over 65% in size
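Reaction started by adding substrate (50 nM final) to 10 nM enzyme after 15 min room-temperature compound preincubation. Reads at 0 and 15 min, with data normalized and fitted to a four-parameter Hill equation.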
Tb PGK inh = blocks T. brucei phosphoglycerate kinase; PGK/GAPDH coupled, Kinase-Glo luminescence, 60 min; Potency, µM (doses to about 57.5 µM), for inactives: at the top dose activity change, negative = inhibition, most hits filed as inhibitors; 380,000 tested, 0.043% active; P07378; AID 602233; further: nearly all actives have a fitted effect of over 60% in size
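Recombinant glycosomal PGK reaction used 1,3-bisphosphoglycerate generated in-well by GAPDH (100nM final) in 100mM TEA pH 7.6, 5mM MgCl2, 0.01% Tween-20. After 60 minutes at room temperature, ATP was read by Kinase-Glo Plus luminescence end-point.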
RECQ1 conf = confirmation of human RECQ1 helicase inhibitors; Potency, µM (series often up to 229 µM), for the others: at the top dose activity change, negative = inhibition, hits mostly inhibitors; shares compounds with RECQ1 inh-1; 610 tested, 28% active; RECQ1 helicase DNA unwinding, fluorescence; further: nearly all actives have a fitted effect of over 45% in size
ADP FP counter = ADP displacement flagged in RECQ1 inhibitor counter-screen | 530 tested, 27% active | Potency, µM (series often up to 228 µM), for the others: at the top dose activity change, negative = inhibition, hits mostly inhibitors | ADP fluorescence polarization displacement counterscreen | AID 2711 | shares compounds with RECQ1 inh-1; further: nearly all actives have a fitted effect of over 45% in size
RECQ1 inh-2 = RECQ1 helicase inhibition confirmed, round 2; shares compounds with RECQ1 inh-1; AID 504841; 1,100 tested, 15% active; recombinant RECQ1 DNA unwinding, red fluorescence; Potency, µM (top dose mostly 119 µM), inactives show at the highest dose activity, negative = inhibition, actives largely listed as inhibitors; further: nearly all actives have a fitted effect of over 50% in size
The depositor's hits bear a star; [ ] = dose if it differs, or a comment. An excerpt weighted towards active compounds, which were near 0.86% of everything screened. The call rests on the fitted dose curve; in most records, active means well fitted curve in the direction sought with a large enough effect; inconclusive means small, poorly fitted or top-dose-only effect, or another doubt; inactive means no such curve, though single readings can be large; an effect the other way counts as inactive or inconclusive. Unless noted, on the % scale 0 is the no-effect control and ±100 the full control effect; potency means the concentration at half of the fitted maximal effect.

What do the screens show for `COc1ccc2c(C(=O)CN3CCN(c4ccccc4)CC3)c[nH]c2c1`?
RECQ1 inh-1: inconclusive; APEX1 inh: 2.9%; GLS inhibitor: 5.1%; BLM helicase inh: -2.0%; FEN1 inhibitor: -7.4%; Tb PGK inh: 4.7%; RECQ1 inh-2: -18.3%

What do the screens show for `CCOC(=O)CSc1n[nH]c(-c2ccco2)n1`?
RECQ1 inh-1: -3.4%; APEX1 inh: 1.3%; GLS inhibitor: 5.8%; BLM helicase inh: -1.5%; FEN1 inhibitor: -7.6%; Tb PGK inh: -8.0%

How did CCCCCCCCCCCCOC(=O)N1CCN(/[N+]([O-])=N/Oc2ccc([N+](=O)[O-])cc2[N+](C)=O)CC1 do in these assays?
FEN1 inhibitor: 2.7%

What do the screens show for `CN1CCN(S(=O)(=O)c2ccc(NC(=S)NC(=O)C3CCCCC3)cc2)CC1`?
RECQ1 inh-1: inconclusive; APEX1 inh: -3.1%; GLS inhibitor: -2.9%; BLM helicase inh: -1.7%; FEN1 inhibitor: -3.7%; Tb PGK inh: -0.8%; RECQ1 inh-2: -17.3%

How did COC1=C(C(=O)O)N2C(=O)[C@@H](NC(=O)C(N)C3C=CCC=C3)[C@H]2SC1 (stereo partly specified) do in these assays?
GLS inhibitor: 0.2%

Results for O=S(=O)(Nc1ccc(-c2ccc(N3CCCC3)nn2)cc1)c1ccccc1Cl ?
GLS inhibitor: 7.5%; BLM helicase inh: 1.7%; FEN1 inhibitor: -2.5%; Tb PGK inh: inactive

How did CCn1c(SCC(=O)Nc2nccs2)nnc1-c1ccc(S(=O)(=O)N2CCCCCC2)cc1 do in these assays?
RECQ1 inh-1: -13.5%; APEX1 inh: -0.8%; GLS inhibitor: -8.0%; BLM helicase inh: -1.7%; FEN1 inhibitor: 0.1%; Tb PGK inh: -2.7%

What do the screens show for `Cc1ccc2c(c1)N(C(=O)N1CCC(C(=O)NCc3ccccc3F)CC1)CC(C)O2` (stereo unspecified)?
GLS inhibitor: -6.9%; BLM helicase inh: -0.3%; FEN1 inhibitor: 7.0%; Tb PGK inh: inactive

Results for O=C(NC(Cc1ccccc1)C(=O)O)/C(=C/c1ccco1)NC(=O)c1cccc([N+](=O)[O-])c1 (stereo unspecified) ?
RECQ1 inh-1: inactive; APEX1 inh: -9.7%; GLS inhibitor: 9.5%; BLM helicase inh: -1.5%; FEN1 inhibitor: -11.4%; RECQ1 conf: 4.5%; ADP FP counter: -3.7%

What do the screens show for `O=C(COC(=O)c1ccc([N+](=O)[O-])o1)c1ccccc1`?
RECQ1 inh-1: -10.5%; APEX1 inh: -2.1%; GLS inhibitor: -0.5%; BLM helicase inh: 7.3%; FEN1 inhibitor: -14.4%; Tb PGK inh: 3.9%

What do the screens show for `CC1=Nc2ccccc2/C1=C/c1ccc(N(C)C)cc1`?
FEN1 inhibitor: -23.7%

Results for Cc1cc2nc(C)c(Cl)c(=O)n2[nH]1 ?
RECQ1 inh-1: inconclusive; APEX1 inh: -5.4%; GLS inhibitor: 10.1%; BLM helicase inh: -4.4%; FEN1 inhibitor: 5.9%; Tb PGK inh: 6.6%; RECQ1 inh-2: -2.9%

Results for COc1ccc(CN(C(=O)c2ccc(-c3ccccc3)[nH]2)C(C(=O)NCC2CCCO2)c2ccc(C)o2)cc1 (stereo unspecified) ?
RECQ1 inh-1: 25.1µM*; APEX1 inh: 6.1%; GLS inhibitor: 10.7%; BLM helicase inh: -11.9%; FEN1 inhibitor: -12.5%; Tb PGK inh: 3.1%; RECQ1 inh-2: -11.7%

Results for Cc1ccc2oc(=O)c(/C=C(\O)c3sc(C)nc3C)nc2c1 ?
RECQ1 inh-1: -2.5%; APEX1 inh: 1.6%; GLS inhibitor: inconclusive; BLM helicase inh: -1.0%; FEN1 inhibitor: -4.9%; Tb PGK inh: inactive

What do the screens show for `O.O=C([O-])CC([S-])C(=O)[O-].[Au+].[Na+].[Na+]` (stereo unspecified)?
GLS inhibitor: 2.0%

Results for Cc1cc(C(=O)OCC(=O)c2ccc(Cl)c([N+](=O)[O-])c2)c2cccc(C)c2n1 ?
RECQ1 inh-1: 17.8µM*; APEX1 inh: inconclusive; GLS inhibitor: 1.3%; BLM helicase inh: -17.2%; FEN1 inhibitor: 7.2%; Tb PGK inh: -1.3%; RECQ1 inh-2: -13.3%

How did COc1ccc(Nc2ccc(OC)cc2)cc1 do in these assays?
RECQ1 inh-1: 5.62µM*; APEX1 inh: 11.0%; GLS inhibitor: 29.8%; BLM helicase inh: -6.4%; FEN1 inhibitor: -3.6%; Tb PGK inh: -3.6%; RECQ1 conf: inconclusive; ADP FP counter: 20µM*; RECQ1 inh-2: -25.4%

What do the screens show for `Nc1cccc2c(=O)[nH]ccc12`?
RECQ1 inh-1: 20µM*; APEX1 inh: -6.6%; BLM helicase inh: -12.9%; RECQ1 conf: inconclusive; ADP FP counter: 50.1µM*

What do the screens show for `CC(C)OC(=O)/C(C#N)=C/c1ccc(-c2ccc(SC(F)F)cc2)o1`?
RECQ1 inh-1: 7.6%; APEX1 inh: 3.7%; GLS inhibitor: -10.7%; BLM helicase inh: -6.2%; FEN1 inhibitor: -6.4%; Tb PGK inh: -0.5%

What do the screens show for `O=[N+]([O-])c1cc(Cl)cc(/C=N/Nc2nc3ccccc3s2)c1O`?
RECQ1 inh-1: -3.4%; APEX1 inh: 15.1%; GLS inhibitor: 0.0%; BLM helicase inh: -5.2%; FEN1 inhibitor: -12.1%; Tb PGK inh: 1.1%

Results for COc1ccc(COC[C@H](C)[C@H](O[Si](C)(C)C)[C@@H](C)[C@H]2OC(=O)[C@H]2C)cc1 ?
RECQ1 inh-1: inactive; APEX1 inh: 3.6%; BLM helicase inh: -2.3%; FEN1 inhibitor: 3.5%

Results for CCCC(=O)N1CCCN(c2nc(N)c3cc(OC)c(OC)cc3n2)CC1 ?
GLS inhibitor: 1.5%

How did CN(C)c1ccc(-c2nc(NC3CCNCC3)c3ccccc3n2)cc1 do in these assays?
RECQ1 inh-1: inconclusive; APEX1 inh: inconclusive; BLM helicase inh: inconclusive; RECQ1 inh-2: 20µM*
